Results taken from the supplement of paper PMC10849652.
Targets with a hit are over-represented here; the source holds about 7,900 in all. About 0.6% of all pairs of compound and target were hits. Values without a mark were called inactive.

Assays:
Assay in all cases: log2 fold change, soluble protein after heating vs DMSO (PISA); higher = thermal stabilisation; K562 cells, 10 uM, 30 min; active = over 0.2 and 3.5 SD of the protein, either way, in both replicates (recomputed)
[1] = compound: CC1=C(C=C(C=C1)NC(=O)C2=CC(=CC=C2)C(C)(C)C#N)NC3=CC4=C(C=C3)N=CN(C4=O)C
Summary of the method: (§1)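 Soluble protein was defined as the supernatant after 21,000xg for 90 min. It came from K562 cells at 2×10^6 cells/mL given 10 μM compound for 30 min, heated in aliquots for 3 min across 48°C-58°C, pooled, and extracted in PBS with 0.5% NP-40 at 4°C, and was quantified by TMTpro 16plex LC-MS/MS with equalised channel sums. Thermal stability against control samples, from duplicates, is reported as log2 fold change.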

[2] = compound: CC1=C(C=C(C=C1)NC(=O)C2=CC(=CC=C2)N(C)C)NC(=O)C3=CC=C(C=C3)O
Summary of the method: as §1

[3] = compound: CC1=CC=C(C=C1)SC2=C3C=C(SC3=CN=C2)C(=O)N
Summary of the method: as §1

[4] = compound: CC1=NC(=CC=C1)C2=C(N=C(N2)C(C)(C)C)C3=CC4=NC=CN=C4C=C3
Summary of the method: as §1

Nexturastat A = compound: CCCCN(Cc1ccc(C(=O)NO)cc1)C(=O)Nc1ccccc1 [Nexturastat A]
Summary of the method: as §1

vemurafenib = compound: CCCS(=O)(=O)Nc1ccc(F)c(C(=O)c2c[nH]c3ncc(-c4ccc(Cl)cc4)cc23)c1F [vemurafenib]
Summary of the method: as §1

[5] = compound: CCCS(=O)(=O)Nc1ccc(F)c(C(=O)c2c[nH]c3ncc(Cl)cc23)c1F
Summary of the method: as §1

[6] = compound: CCCc1cc(C)[nH]c(=O)c1CNC(=O)c1cc(-c2ccnc(N3CCN(C)CC3)c2)cc2c1cnn2C(C)C
Summary of the method: as §1

givinostat = compound: CCN(CC)Cc1ccc2cc(COC(=O)Nc3ccc(C(=O)NO)cc3)ccc2c1 [givinostat]
Summary of the method: as §1

barasertib = compound: CCN(CCCOc1ccc2c(Nc3cc(CC(=O)Nc4cccc(F)c4)[nH]n3)ncnc2c1)CCOP(=O)(O)O [barasertib]
Summary of the method: as §1

[7] = compound: CC[C@@H]1C(=O)N(C)c2cnc(Nc3ccc(C(=O)NC4CCN(C)CC4)cc3OC)nc2N1C1CCCC1
Summary of the method: as §1

volasertib = compound: CC[C@@H]1C(=O)N(C)c2cnc(Nc3ccc(C(=O)N[C@H]4CC[C@H](N5CCN(CC6CC6)CC5)CC4)cc3OC)nc2N1C(C)C [volasertib]
Summary of the method: as §1

[8] = compound: CC[C@H](C)N1C=C(C2=C(C=C(C=C21)C3=CN=C(C=C3)N4CCNCC4)C(=O)NCC5=C(C=C(NC5=O)C)C)C
Summary of the method: as §1

epoxomicin = compound: CC[C@H](C)[C@@H](C(=O)N[C@@H]([C@@H](C)O)C(=O)N[C@@H](CC(C)C)C(=O)[C@]1(CO1)C)NC(=O)[C@H]([C@@H](C)CC)N(C)C(=O)C [epoxomicin]
Summary of the method: as §1

[9] = compound: CCn1c(C(=O)N(C2CC2)C2CC2)cc2c3c(ncn3C)c(Nc3cc(C)n(C)n3)nc21
Summary of the method: as §1

[10] = compound: CCn1cc(-c2ccnc3[nH]c(-c4cccc(CN(C)C)c4)cc23)c(-c2ccc(NC(=O)N(C)C)cc2)n1
Summary of the method: as §1

[11] = compound: CN(C)CC(=O)Nc1ccc2[nH]c(=O)c3ccccc3c2c1
Summary of the method: as §1

rosiglitazone = compound: CN(CCOC1=CC=C(C=C1)C[C@H]2C(=O)NC(=O)S2)C3=CC=CC=N3 (racemic) [rosiglitazone]
Summary of the method: as §1

[12] = compound: CN1C2=C(C3=C1C(=O)N(N=C3)CC4=CC(=CC=C4)N)SC(=C2)S(=O)C
Summary of the method: as §1

[13] = compound: CN1CCC(CNc2ccc3ncc(-c4cccc(OC(F)(F)F)c4)n3n2)CC1
Summary of the method: as §1

Chain of UniProt Q9NR46 (Q9NR46 whole entry, looked up): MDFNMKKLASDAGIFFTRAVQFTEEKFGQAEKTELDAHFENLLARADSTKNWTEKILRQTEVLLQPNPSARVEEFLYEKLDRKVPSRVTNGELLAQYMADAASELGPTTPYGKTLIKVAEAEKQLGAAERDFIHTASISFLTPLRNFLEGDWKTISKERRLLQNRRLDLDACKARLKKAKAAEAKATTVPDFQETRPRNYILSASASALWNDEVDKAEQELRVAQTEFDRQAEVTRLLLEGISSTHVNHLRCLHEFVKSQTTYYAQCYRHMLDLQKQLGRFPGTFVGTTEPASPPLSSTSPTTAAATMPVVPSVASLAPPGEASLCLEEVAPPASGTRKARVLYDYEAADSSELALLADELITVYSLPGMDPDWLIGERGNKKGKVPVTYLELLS
Chain of UniProt Q8IZQ5 (Q8IZQ5 whole entry, looked up): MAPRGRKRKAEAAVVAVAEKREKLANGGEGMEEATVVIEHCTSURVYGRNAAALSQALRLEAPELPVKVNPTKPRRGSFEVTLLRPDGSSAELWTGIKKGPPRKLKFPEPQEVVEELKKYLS
Chain of UniProt Q92696 (Q92696 whole entry, looked up): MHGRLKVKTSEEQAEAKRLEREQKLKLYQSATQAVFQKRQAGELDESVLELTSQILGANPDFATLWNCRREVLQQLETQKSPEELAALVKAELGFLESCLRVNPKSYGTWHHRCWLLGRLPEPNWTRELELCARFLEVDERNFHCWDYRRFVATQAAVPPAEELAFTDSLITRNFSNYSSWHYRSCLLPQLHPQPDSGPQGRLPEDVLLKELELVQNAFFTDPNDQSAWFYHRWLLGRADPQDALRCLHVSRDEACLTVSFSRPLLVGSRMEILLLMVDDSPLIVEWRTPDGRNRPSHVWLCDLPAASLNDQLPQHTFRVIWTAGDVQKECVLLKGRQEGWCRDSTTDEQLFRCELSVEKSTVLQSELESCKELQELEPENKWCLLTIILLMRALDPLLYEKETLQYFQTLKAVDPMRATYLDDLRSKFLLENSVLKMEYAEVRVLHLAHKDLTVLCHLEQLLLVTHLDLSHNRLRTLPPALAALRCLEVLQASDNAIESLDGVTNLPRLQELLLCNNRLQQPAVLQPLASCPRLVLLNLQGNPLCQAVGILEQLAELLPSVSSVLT
Chain of UniProt P51151 (P51151 whole entry, looked up): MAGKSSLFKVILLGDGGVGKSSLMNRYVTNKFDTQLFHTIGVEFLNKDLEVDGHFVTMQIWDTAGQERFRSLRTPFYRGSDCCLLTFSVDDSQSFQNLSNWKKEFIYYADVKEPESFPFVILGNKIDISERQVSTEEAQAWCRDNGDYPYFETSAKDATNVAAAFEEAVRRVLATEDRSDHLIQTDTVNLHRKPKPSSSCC
Chain of UniProt Q9H6H4 (Q9H6H4 whole entry, looked up): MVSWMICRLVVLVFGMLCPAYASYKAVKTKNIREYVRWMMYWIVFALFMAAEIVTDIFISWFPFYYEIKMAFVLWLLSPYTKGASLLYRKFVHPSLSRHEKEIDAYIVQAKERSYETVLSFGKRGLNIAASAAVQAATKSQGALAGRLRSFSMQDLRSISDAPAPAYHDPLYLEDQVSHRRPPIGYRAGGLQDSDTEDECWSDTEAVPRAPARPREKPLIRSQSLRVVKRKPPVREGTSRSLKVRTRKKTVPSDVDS
Chain of UniProt Q13530 (Q13530 whole entry, looked up): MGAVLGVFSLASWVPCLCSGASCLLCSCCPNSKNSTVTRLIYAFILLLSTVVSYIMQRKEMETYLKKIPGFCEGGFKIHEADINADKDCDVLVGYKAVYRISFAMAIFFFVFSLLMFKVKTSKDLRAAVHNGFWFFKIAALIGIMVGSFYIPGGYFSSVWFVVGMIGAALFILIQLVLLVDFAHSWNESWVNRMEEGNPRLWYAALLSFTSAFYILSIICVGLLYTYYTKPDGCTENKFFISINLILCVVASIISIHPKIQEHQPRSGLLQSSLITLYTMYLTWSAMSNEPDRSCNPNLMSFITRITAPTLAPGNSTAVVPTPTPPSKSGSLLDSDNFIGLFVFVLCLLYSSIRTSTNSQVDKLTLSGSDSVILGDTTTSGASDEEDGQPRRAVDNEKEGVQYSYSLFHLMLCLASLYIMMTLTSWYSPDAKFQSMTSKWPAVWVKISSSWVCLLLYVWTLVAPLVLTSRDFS
Chain of UniProt Q14493 (Q14493 whole entry, looked up): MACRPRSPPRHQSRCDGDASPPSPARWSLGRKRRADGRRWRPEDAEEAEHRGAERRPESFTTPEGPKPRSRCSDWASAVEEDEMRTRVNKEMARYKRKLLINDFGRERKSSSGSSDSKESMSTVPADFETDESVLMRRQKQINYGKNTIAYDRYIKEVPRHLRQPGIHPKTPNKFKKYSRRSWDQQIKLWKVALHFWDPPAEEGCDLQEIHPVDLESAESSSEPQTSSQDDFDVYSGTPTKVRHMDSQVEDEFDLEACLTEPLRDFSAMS
Chain of UniProt Q9H4A4 (Q9H4A4 whole entry, looked up): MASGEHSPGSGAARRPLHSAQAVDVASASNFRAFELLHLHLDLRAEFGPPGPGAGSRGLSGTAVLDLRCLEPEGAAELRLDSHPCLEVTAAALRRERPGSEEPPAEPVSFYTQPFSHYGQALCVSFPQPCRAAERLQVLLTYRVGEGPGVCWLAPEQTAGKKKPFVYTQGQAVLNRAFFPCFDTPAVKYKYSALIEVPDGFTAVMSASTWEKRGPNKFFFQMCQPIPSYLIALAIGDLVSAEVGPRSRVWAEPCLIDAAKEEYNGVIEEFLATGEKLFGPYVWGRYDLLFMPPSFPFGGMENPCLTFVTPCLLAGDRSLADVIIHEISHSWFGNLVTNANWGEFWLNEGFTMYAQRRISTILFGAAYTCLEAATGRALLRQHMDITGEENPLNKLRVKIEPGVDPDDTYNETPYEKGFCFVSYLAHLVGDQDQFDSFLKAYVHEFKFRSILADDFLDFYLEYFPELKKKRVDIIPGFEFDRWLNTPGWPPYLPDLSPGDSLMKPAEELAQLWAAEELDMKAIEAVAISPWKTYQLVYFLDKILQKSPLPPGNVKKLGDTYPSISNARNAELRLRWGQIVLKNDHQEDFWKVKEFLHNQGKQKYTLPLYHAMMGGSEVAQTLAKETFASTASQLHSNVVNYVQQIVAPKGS

Row | Target | log2 fold change [1] | log2 fold change [2] | log2 fold change [3] | log2 fold change [4] | log2 fold change (Nexturastat A) | log2 fold change (vemurafenib) | log2 fold change [5] | log2 fold change [6] | log2 fold change (givinostat) | log2 fold change (barasertib) | log2 fold change [7] | log2 fold change (volasertib) | log2 fold change [8] | log2 fold change (epoxomicin) | log2 fold change [9] | log2 fold change [10] | log2 fold change [11] | log2 fold change (rosiglitazone) | log2 fold change [12] | log2 fold change [13]
1 | RNPEP (UniProt Q9H4A4) | 0.032 | -0.024 | 0.002 | 0.023 | -0.023 | 0.058 | 0.052 | -0.013 | -0.112 | 0.036 | 0.015 | -0.303 (active) | 0.078 | 0.042 | -0.074 | -0.09 | 0.034 | 0.077 | -0.036 | -0.119
2 | SH3GLB2 (UniProt Q9NR46) | 0.047 | -0.052 | 0.025 | 0.033 | -0.064 | 0.058 | 0.058 | 0.021 | 0.049 | 0.051 | -0.148 | -0.378 (active) | 0.072 | 0.041 | -0.058 | -0.101 | 0.033 | 0.041 | 0.016 | -0.254
3 | RAB9A (UniProt P51151) | 0.036 | 0.033 | 0.017 | 0.018 | 0.017 | -0.012 | -0.024 | 0.003 | 0.054 | -0.011 | -0.061 | -0.024 | -0.001 | 0.064 | -0.003 | 0.004 | 0.034 | 0 | -0.034 | -0.252 (active)
4 | SLBP (UniProt Q14493) | -0.012 | -0.08 | 0.019 | 0.099 | -0.218 | 0.028 | 0.057 | 0.024 | 0.055 | 0.06 | -0.052 | -0.034 | 0.013 | 0.127 | -0.03 | 0 | -0.003 | -0.048 | 0.113 | -0.291 (active)
5 | RABGGTA (UniProt Q92696) | 0.019 | 0.04 | -0.004 | 0.002 | -0.084 | 0.003 | 0.005 | -0.023 | -0.024 | 0.017 | 0.029 | -0.087 | -0.013 | 0.021 | -0.032 | -0.051 | -0.015 | 0.054 | -0.111 | -0.023
6 | SERINC3 (UniProt Q13530) | -0.136 | -0.001 | 0.009 | 0.054 | 0.011 | 0.083 | 0.002 | -0.414 (active) | 0.064 | 0.038 | 0.165 | 0.075 | -0.144 | -0.092 | 0.029 | -0.064 | 0.043 | 0.049 | -0.014 | 0.046
7 | REEP4 (UniProt Q9H6H4) | 0.08 | 0.001 | 0.047 | -0.043 | 0.107 | 0.008 | 0.126 | 0.019 | 0.011 | 0.002 | -0.023 | -0.043 | -0.011 | -0.08 | 0.024 | 0.051 | -0.015 | -0.033 | 0.079 | -0.134
8 | SELENOH (UniProt Q8IZQ5) | 0.09 | -0.011 | 0.023 | -0.035 | 0.089 | 0.042 | 0.007 | 0.075 | 0.024 | -0.031 | 0.001 | 0.01 | -0.05 | 0.058 | 0.024 | -0.051 | 0.041 | -0.002 | 0.084 | 0.065
